# Assay results taken from publication PMC8384837, “Expanding the binding specificity for RNA recognition by a PUF domain”.
# Where a chain is given by its changes, count along the chain named.
# Columns and labels:
# Experiment in all cases: yeast three-hybrid, YBZ-1, SC-Leu-His + 0.5 mM 3-AT, 4 days
# Conditions in all cases: tags: N-Gal4 AD-HA kept; label: inside an RPR1-promoter hybrid RNA with tandem MS2 sites; ssRNA
# PUM1 PUF domain R3-EFE = PUM1 PUF domain R3-EFE (Homo sapiens, UniProt Q14671 828-1176, C935E;R936F;Q939E)
# Summary of the method: (§1)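 The interaction score is the logarithmic change in variant frequency from input to selection. It uses log2, with a pseudocount of 1 for absent variants, and frequencies came from PCR-amplified, Illumina-sequenced repeat regions. The libraries were Pumilio-1 PUF domains randomized at the three base-contacting residues per repeat, co-expressed with matching RNA elements in strain YBZ-1 (LexA–MS2 coat fusion, HIS3 reporter). Plating lasted four days on SC-Leu (input) or SC-Leu-His + 0.5 mM 3-AT (selection).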
# PUM1 PUF domain R3-YRQ = PUM1 PUF domain R3-YRQ (Homo sapiens, UniProt Q14671 828-1176, C935Y)
# Summary of the method: as §1
# PUM1 PUF domain R3-FCL = PUM1 PUF domain R3-FCL (Homo sapiens, UniProt Q14671 828-1176, C935F;R936C;Q939L)
# Summary of the method: as §1
# PUM1 PUF domain R5-AVR = PUM1 PUF domain R5-AVR (Homo sapiens, UniProt Q14671 828-1176, C1007A;R1008V;Q1011R)
# Summary of the method: as §1
# PUM1 PUF domain R5-KHC = PUM1 PUF domain R5-KHC (Homo sapiens, UniProt Q14671 828-1176, C1007K;R1008H;Q1011C)
# Summary of the method: as §1
# PUM1 PUF domain R4-SNC = PUM1 PUF domain R4-SNC (Homo sapiens, UniProt Q14671 828-1176, N971S;H972N;Q975C)
# Summary of the method: as §1
# PUM1 PUF domain R8-VWK = PUM1 PUF domain R8-VWK (Homo sapiens, UniProt Q14671 828-1176, N1122V;Y1123W;Q1126K)
# Summary of the method: as §1
# PUM1 PUF domain R6-SYS = molecular target: T1, PUM1 PUF domain R6-SYS (Homo sapiens, UniProt Q14671 828-1176, N1043S;Q1047S)
# T1 sequence: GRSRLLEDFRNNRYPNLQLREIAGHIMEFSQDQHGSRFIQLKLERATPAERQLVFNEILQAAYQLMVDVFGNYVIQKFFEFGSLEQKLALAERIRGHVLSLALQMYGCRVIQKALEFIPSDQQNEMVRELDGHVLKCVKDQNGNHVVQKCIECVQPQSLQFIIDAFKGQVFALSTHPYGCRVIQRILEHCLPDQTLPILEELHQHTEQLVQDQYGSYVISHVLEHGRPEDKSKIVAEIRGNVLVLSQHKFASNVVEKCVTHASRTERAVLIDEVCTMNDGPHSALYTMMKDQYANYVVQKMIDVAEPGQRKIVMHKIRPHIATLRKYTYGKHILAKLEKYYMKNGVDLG
# Summary of the method: as §1
# PUM1 PUF domain R6-AFG = molecular target: T2, PUM1 PUF domain R6-AFG (Homo sapiens, UniProt Q14671 828-1176, N1043A;Y1044F;Q1047G)
# T2 sequence: T1 sequence with S216A, Y217F, S220G
# Summary of the method: as §1
# PUM1 PUF domain R8-RHL = PUM1 PUF domain R8-RHL (Homo sapiens, UniProt Q14671 828-1176, N1122R;Y1123H;Q1126L)
# Summary of the method: as §1
# PUM1 PUF domain R8-PWL = PUM1 PUF domain R8-PWL (Homo sapiens, UniProt Q14671 828-1176, N1122P;Y1123W;Q1126L)
# Summary of the method: as §1
# PUM1 PUF domain R5-KRC = PUM1 PUF domain R5-KRC (Homo sapiens, UniProt Q14671 828-1176, C1007K;Q1011C)
# Chain of PUM1 PUF domain R5-KRC (Q14671 828-1176 C1007K/Q1011C): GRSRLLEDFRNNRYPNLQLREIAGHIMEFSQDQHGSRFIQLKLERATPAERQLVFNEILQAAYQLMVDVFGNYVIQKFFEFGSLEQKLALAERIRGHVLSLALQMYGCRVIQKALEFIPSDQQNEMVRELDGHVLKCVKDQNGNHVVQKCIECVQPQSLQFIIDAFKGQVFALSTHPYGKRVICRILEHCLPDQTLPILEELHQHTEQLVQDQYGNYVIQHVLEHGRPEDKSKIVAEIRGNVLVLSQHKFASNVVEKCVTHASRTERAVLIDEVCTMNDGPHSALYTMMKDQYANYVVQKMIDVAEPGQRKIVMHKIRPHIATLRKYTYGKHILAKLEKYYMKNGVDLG
# Summary of the method: as §1
# PUM1 PUF domain R3-RTL = PUM1 PUF domain R3-RTL (Homo sapiens, UniProt Q14671 828-1176, C935R;R936T;Q939L)
# Summary of the method: as §1
# PUM1 PUF domain R3-KPS = PUM1 PUF domain R3-KPS (Homo sapiens, UniProt Q14671 828-1176, C935K;R936P;Q939S)
# Summary of the method: as §1
# PUM1 PUF domain R6-VYE = molecular target: T3, PUM1 PUF domain R6-VYE (Homo sapiens, UniProt Q14671 828-1176, N1043V;Q1047E)
# T3 sequence: T1 sequence with S216V, S220E
# Summary of the method: as §1
# PUM1 PUF domain R5-SRQ = PUM1 PUF domain R5-SRQ (Homo sapiens, UniProt Q14671 828-1176, C1007S)
# Summary of the method: as §1
# PUM1 PUF domain R5-WWW = PUM1 PUF domain R5-WWW (Homo sapiens, UniProt Q14671 828-1176, C1007W;R1008W;Q1011W)
# Summary of the method: as §1
# PUM1 PUF domain R2-KKG = PUM1 PUF domain R2-KKG (Homo sapiens, UniProt Q14671 828-1176, N899K;Y900K;Q903G)
# Summary of the method: as §1
# PUM1 PUF domain R4-GMC = PUM1 PUF domain R4-GMC (Homo sapiens, UniProt Q14671 828-1176, N971G;H972M;Q975C)
# Summary of the method: as §1
# PUM1 PUF domain R7-LYG = PUM1 PUF domain R7-LYG (Homo sapiens, UniProt Q14671 828-1176, S1079L;N1080Y;E1083G)
# Summary of the method: as §1
sequence,measurement,setting,value
GGCUAGAACUAGUGGAUCCCCCGGCGCCCGGCGGCUCGAGCCCGGGUAAGUGUAAGUAGUCUGCAUGCCGCCGGGCGCCAUGCCUGCAGGUCGACUCUAGAAAACAUG,binding signal,PUM1 PUF domain R3-EFE,5.2 log2 enrichment (interaction score)
same,binding signal,PUM1 PUF domain R3-YRQ,3.31 log2 enrichment (interaction score)
same,binding signal,PUM1 PUF domain R3-FCL,4.28 log2 enrichment (interaction score)
GGCUAGAACUAGUGGAUCCCCCGGCGCCCGGCGGCUCGAGCCCGGGUAAGUGUAAAUAGUCUGCAUGCCGCCGGGCGCCAUGCCUGCAGGUCGACUCUAGAAAACAUG,binding signal,PUM1 PUF domain R5-AVR,1.73 log2 enrichment (interaction score)
same,binding signal,PUM1 PUF domain R5-KHC,3.4 log2 enrichment (interaction score)
same,binding signal,PUM1 PUF domain R4-SNC,2.78 log2 enrichment (interaction score)
same,binding signal,PUM1 PUF domain R8-VWK,4.11 log2 enrichment (interaction score)
same,binding signal,PUM1 PUF domain R6-SYS,3 log2 enrichment (interaction score)
same,binding signal,PUM1 PUF domain R6-AFG,3.11 log2 enrichment (interaction score)
same,binding signal,PUM1 PUF domain R8-RHL,3.23 log2 enrichment (interaction score)
same,binding signal,PUM1 PUF domain R8-PWL,2.93 log2 enrichment (interaction score)
same,binding signal,PUM1 PUF domain R5-KRC,2.12 log2 enrichment (interaction score)
GGCUAGAACUAGUGGAUCCCCCGGCGCCCGGCGGCUCGAGCCCGGGUAAGUGUCAAUAGUCUGCAUGCCGCCGGGCGCCAUGCCUGCAGGUCGACUCUAGAAAACAUG,binding signal,PUM1 PUF domain R5-AVR,4.64 log2 enrichment (interaction score)
same,binding signal,PUM1 PUF domain R5-KRC,3.63 log2 enrichment (interaction score)
GGCUAGAACUAGUGGAUCCCCCGGCGCCCGGCGGCUCGAGCCCGGGUAAGUGUAAUUAGUCUGCAUGCCGCCGGGCGCCAUGCCUGCAGGUCGACUCUAGAAAACAUG,binding signal,PUM1 PUF domain R3-EFE,3.56 log2 enrichment (interaction score)
same,binding signal,PUM1 PUF domain R3-RTL,2.61 log2 enrichment (interaction score)
same,binding signal,PUM1 PUF domain R3-KPS,3.86 log2 enrichment (interaction score)
GGCUAGAACUAGUGGAUCCCCCGGCGCCCGGCGGCUCGAGCCCGGGUAAGUGAAAAUAGUCUGCAUGCCGCCGGGCGCCAUGCCUGCAGGUCGACUCUAGAAAACAUG,binding signal,PUM1 PUF domain R6-VYE,7.22 log2 enrichment (interaction score)
GGCUAGAACUAGUGGAUCCCCCGGCGCCCGGCGGCUCGAGCCCGGGUAAGUGUGAAUAGUCUGCAUGCCGCCGGGCGCCAUGCCUGCAGGUCGACUCUAGAAAACAUG,binding signal,PUM1 PUF domain R5-AVR,0.2 log2 enrichment (interaction score)
same,binding signal,PUM1 PUF domain R5-SRQ,3.6 log2 enrichment (interaction score)
same,binding signal,PUM1 PUF domain R5-WWW,3.25 log2 enrichment (interaction score)
same,binding signal,PUM1 PUF domain R5-KRC,1.03 log2 enrichment (interaction score)
GGCUAGAACUAGUGGAUCCCCCGGCGCCCGGCGGCUCGAGCCCGGGUAAGCGUAAAUAGUCUGCAUGCCGCCGGGCGCCAUGCCUGCAGGUCGACUCUAGAAAACAUG,binding signal,PUM1 PUF domain R8-RHL,5.48 log2 enrichment (interaction score)
same,binding signal,PUM1 PUF domain R8-PWL,3.61 log2 enrichment (interaction score)
GGCUAGAACUAGUGGAUCCCCCGGCGCCCGGCGGCUCGAGCCCGGGUAAGUGUAAAGAGUCUGCAUGCCGCCGGGCGCCAUGCCUGCAGGUCGACUCUAGAAAACAUG,binding signal,PUM1 PUF domain R2-KKG,7.11 log2 enrichment (interaction score)
GGCUAGAACUAGUGGAUCCCCCGGCGCCCGGCGGCUCGAGCCCGGGUAAGUGUACAUAGUCUGCAUGCCGCCGGGCGCCAUGCCUGCAGGUCGACUCUAGAAAACAUG,binding signal,PUM1 PUF domain R4-SNC,2.48 log2 enrichment (interaction score)
GGCUAGAACUAGUGGAUCCCCCGGCGCCCGGCGGCUCGAGCCCGGGUAAGUGGAAAUAGUCUGCAUGCCGCCGGGCGCCAUGCCUGCAGGUCGACUCUAGAAAACAUG,binding signal,PUM1 PUF domain R6-VYE,2.43 log2 enrichment (interaction score)
GGCUAGAACUAGUGGAUCCCCCGGCGCCCGGCGGCUCGAGCCCGGGUAAGUGUAUAUAGUCUGCAUGCCGCCGGGCGCCAUGCCUGCAGGUCGACUCUAGAAAACAUG,binding signal,PUM1 PUF domain R4-SNC,3.92 log2 enrichment (interaction score)
same,binding signal,PUM1 PUF domain R4-GMC,3.12 log2 enrichment (interaction score)
GGCUAGAACUAGUGGAUCCCCCGGCGCCCGGCGGCUCGAGCCCGGGUAAGUGUUAAUAGUCUGCAUGCCGCCGGGCGCCAUGCCUGCAGGUCGACUCUAGAAAACAUG,binding signal,PUM1 PUF domain R5-KHC,6.52 log2 enrichment (interaction score)
same,binding signal,PUM1 PUF domain R5-KRC,3.89 log2 enrichment (interaction score)
GGCUAGAACUAGUGGAUCCCCCGGCGCCCGGCGGCUCGAGCCCGGGUAAGUCUAAAUAGUCUGCAUGCCGCCGGGCGCCAUGCCUGCAGGUCGACUCUAGAAAACAUG,binding signal,PUM1 PUF domain R7-LYG,2.93 log2 enrichment (interaction score)
